PostGolgi ctrl – growth inhibition of yeast control strain, primary screen, counter-screen for post-Golgi transport modulator project; efflux-deficient yeast background strain, growth absorbance A615, 16 h; inhibition, % at 10 µM; 98,000 compounds, 5% hits
PostGolgi yeast – phenotypic screen on post-Golgi transport, primary screen | post-Golgi transport phenotypic cell assay | inhibition, % at 10 µM | 98,000 compounds, 0.9% hits;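 note: yeast cells grown in 1536-well plates; yeast grown about 18 h at 30C before absorbance read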
D1 mod – D1 CRE-luciferase signal change, two-sided – cell-based, HEK293 D1, dopamine EC30, D1 allosteric modulator project, primary screen | D(1A) dopamine receptor (Homo sapiens), P21728 | dopamine EC30 potentiation; actives deviate in either direction | B-score at 10 µM | 58,000 compounds, 5.9% hits | AID 641, 2007;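 active = luminescence count or its row- and column-corrected plate score outside the 99.7% band of the plate's sample wells, on either side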
DAT uptake mod – changed hDAT dopamine uptake under cocaine IC80, either direction, primary screen, cocaine antagonist project, cell-based, LLC-PK1 hDAT, [14C]-dopamine uptake, MLSMR | Sodium-dependent dopamine transporter (Homo sapiens), Q01959 | LLC-PK1 hDAT cells, [14C]-dopamine uptake with cocaine IC80; actives deviate in either direction | B-score at 10 µM | 110,000 compounds, 1.3% hits | AID 449768, 2010;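 active = Z score or B-score, a plate-position-corrected score, falls beyond the plate's 99.7% confidence bounds, in either direction; inactive = both scores lie inside the 99.7% bounds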;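 note: scored against the spread of the other compound wells on the same plate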
Target sequence (Q01959 whole entry, looked up): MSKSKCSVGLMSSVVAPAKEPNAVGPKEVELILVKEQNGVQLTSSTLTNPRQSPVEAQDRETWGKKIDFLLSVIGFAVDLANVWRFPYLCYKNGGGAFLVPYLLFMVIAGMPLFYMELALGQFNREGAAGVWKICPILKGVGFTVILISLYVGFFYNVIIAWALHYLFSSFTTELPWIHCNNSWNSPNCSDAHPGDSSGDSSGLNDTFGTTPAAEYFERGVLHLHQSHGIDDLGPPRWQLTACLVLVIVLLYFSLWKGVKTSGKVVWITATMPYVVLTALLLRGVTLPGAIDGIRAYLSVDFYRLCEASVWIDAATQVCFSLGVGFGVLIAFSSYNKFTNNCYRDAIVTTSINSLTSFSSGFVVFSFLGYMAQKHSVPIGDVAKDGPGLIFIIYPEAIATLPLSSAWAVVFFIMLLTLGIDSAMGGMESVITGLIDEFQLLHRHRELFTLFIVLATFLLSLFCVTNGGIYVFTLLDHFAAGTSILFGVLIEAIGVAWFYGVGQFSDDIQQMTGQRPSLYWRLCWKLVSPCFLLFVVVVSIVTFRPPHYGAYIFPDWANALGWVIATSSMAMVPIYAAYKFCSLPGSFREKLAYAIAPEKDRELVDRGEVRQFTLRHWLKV
PLAP act – PLAP enzyme activators, biochemical, luminescence, HTS. Alkaline phosphatase, placental type (Homo sapiens), P05187. purified PLAP enzyme, luminescent substrate read-out; stronger effect = higher value. activation fold at 20 µM. 96,000 compounds, 1.2% hits. AID 696, 2007; in the data active = activation fold above about 2
Cav3 T inh – Cav3.2 calcium influx blockers – cell-based, Fluo-4 calcium fluorescence, FDSS, MLSMR library, primary screen; 100,000 compounds, 4% hits; Voltage-dependent T-type calcium channel subunit alpha-1H (Homo sapiens), O95180; B-score at 10 µM; Cav3.2-expressing cells; stronger effect = lower value;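 active = single-dose well whose peak fluorescence ratio is a statistical outlier from its plate by either plate-standardised score or position-corrected B-score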
An asterisk follows results filed as active; . = not tested or not shown. The list is not random: actives were taken first. Their share in the collection is about 12%. Cut-off read from the data, not from the text of the source, unless noted: active = inhibition above about 30%; inactive = the rest.

SMILES	PostGolgi ctrl	PostGolgi yeast	D1 mod	DAT uptake mod	PLAP act	Cav3 T inh
c1ccc(NCc2cccnc2)cc1	-4	-1	.	0.99	0.9	-0.4
CCc1cc(C(=O)Cc2nc3ccccc3[nH]2)c(O)cc1O	0	-1	-0.011	-0.055	2.3*	0.76
Cc1ccc2c(c1)cc(C)c1nnc(SCC(=O)NCc3ccco3)n12	14	-4	0.97	0.45	1.6	-0.4
CCc1ccc(-c2nn(-c3cc(Cl)ccc3[N+](=O)[O-])c(=O)c3ccccc23)cc1	18	-3	.	-0.33	1.1	-3.6*
O=C(CSc1ccc2nnc(-c3ccc(Cl)cc3)n2n1)N1CCN(c2ccccc2)CC1	.	.	-0.023	.	.	.
O=C(NCc1ccc(OC(F)(F)F)cc1)C1CC(c2c(Cl)cccc2Cl)=NO1 (stereo not drawn)	31*	-5	.	0.68	0.9	-1.3
COCCNC(=O)CN(C(=O)CCC(=O)Nc1nccs1)c1ccccc1OC	4	-1	0.39	-0.26	1.5	-0.2
CC(OC(=O)c1snc(C(=O)NC2CCCCC2)c1N)C(=O)NC1CCCCC1 (stereo not drawn)	.	.	.	1	.	-0.7
COc1ccc(NC(=O)/C(Cl)=C(/Cl)S(=O)(=O)Cc2ccccc2)cn1	78*	17	.	-0.27	0.8	1.5
COc1ccc(C(=O)NN(C)c2nc(-c3ccccc3)nnc2C(F)(F)F)cc1	35*	2	.	.	1.1	.
COc1ccc(OC)c(NC(=O)C2CCN(Cc3cnn(-c4ccccc4)c3-n3cccc3)CC2)c1	-5	4	.	-0.2	1.9	-8.7*
Cc1cccc(NC(=O)c2cc(NC(=O)C3CCCCC3C(=O)O)ccc2N2CCCCC2)c1 (stereo not drawn)	23	-1	-1.3	4*	.	-4*
COc1ccc(NC(=O)N2CCC(n3nnc4cc(C)ccc43)CC2)cc1	.	.	.	-0.12	.	1.6
C[N+]12CCCCC1C(COC(=O)c1ccc3c(c1)OCO3)CCC2 (stereo not drawn)	1	-5	.	.	0.8	.
O=C1Nc2ccccc2C(O)(C(=O)NC2CC2)N1c1ccc(Cl)c(Cl)c1 (stereo not drawn)	0	2	0.33	0.22	1	0.45
COC(=O)c1nn(-c2ccc(Cl)cc2)c(=O)cc1Sc1ccccn1	1	2	.	0.35	0.9	0.2
O=C(NCc1ccccc1F)C1CCCN(C(=O)NC2CCCCC2)C1 (stereo not drawn)	9	21	-0.027	0.35	1.2	0.69
Cc1ccc(-c2nnn(CC(=O)Nc3ccccc3-c3ccccc3)n2)c(-n2cnnn2)c1	10	-14	-0.57	-0.35	1.1	-0.36
Cc1nc2c(-c3ccc(F)cc3)c(C)nn2c(C)c1CCC(=O)N1CCN(c2ccc(F)cc2)CC1	26	-13	.	0.41	1.7	-6.2*
O=C(NCCCN1CCOCC1)c1cc2ccccc2oc1=O	7	-16	-1.3	-0.27	1.1	0.44
COc1cccc(N2CCN(Cc3coc4c(Cl)cc(Cl)cc4c3=O)CC2)c1	.	.	0.13	.	.	.
O=[N+]([O-])c1cccc(/C=N/Nc2cc(Cl)nc(-c3ccccc3)n2)c1	-6	-1	.	-0.044	0.9	-0.1
O=C(Nc1cccc(F)c1)C1CC(=O)N(c2ccc(Br)cc2)C1 (stereo not drawn)	14	-2	-0.16	-0.76	1	-5.4*
COc1cc(C(=O)Nc2nc(-c3cccs3)cs2)cc(OC)c1OC	48*	25	0.85	-0.029	0.8	0.088
Cc1ccc(CN2CCN(/N=C/c3cc(Br)ccc3O)CC2)cc1	22	74*	.	0.53	1	-0.59
SMILES	PostGolgi ctrl	PostGolgi yeast	D1 mod	DAT uptake mod	PLAP act	Cav3 T inh
O=C(CSc1nnc(-c2cc3ccccc3cc2O)n1Cc1ccco1)c1ccc(F)cc1	80*	-3	-0.86	-0.31	1.7	-4*
COc1ccc(OC)c(NC(=O)Nc2ccc(Cl)cc2)c1	41*	-3	.	-0.74	0.9	-2.5
C/C(=N/OC(=O)c1c(F)cccc1F)c1nccs1	9	-2	.	-0.4	0.9	-4.7*
O=C(Nc1nc2c(s1)CCCC2)C1COc2ccccc2O1 (stereo not drawn)	0	23	-6.9*	0.02	1.1	-4.9*
CN(C)S(=O)(=O)c1cccc(NC(=S)Nc2ccc(Cl)cc2Cl)c1	2	-5	.	1.3	1.2	.
CN1C(=S)SC(/[N+]([O-])=C/c2cccnc2)C1(C)C (stereo not drawn)	7	-11	-6*	-1	0.9	1.1
COc1cc(C(c2nnnn2C(C)(C)C)N2CCN(c3nc4ccccc4s3)CC2)ccc1O (stereo not drawn)	7	0	0.12	0.94	1.6	-2.3
CC(C)[C@@H](C(=O)OCC(=O)Nc1ccc2c(c1)OCO2)N1C(=O)c2ccccc2C1=O	12	16	.	0.25	0.8	-4.1
CCOC(=O)C1=C(C)NC(=O)NC1c1cccnc1 (stereo not drawn)	2	-2	-7.8*	0.26	0.9	0.43
Cc1cccc2nc(CSc3nnnn3-c3ccccc3)cn12	6	-2	0.079	2.4	1.1	0.42
CCSc1nnc(NC(=O)c2nc(-c3ccccc3)n(-c3ccccc3)n2)s1	16	2	-0.45	1.4	1.4	-1.4
Cn1c(/C=N/NC(=O)c2ccccc2Br)nc2ccccc21	3	0	.	0.9	1.7	-4.3*
Cc1ccc(S(=O)(=O)N/N=C/c2c(C)nn(-c3ccccc3)c2C)cc1	10	0	.	2.5*	1.2	-2.5
CCOC(=O)c1oc2ccccc2c1NC(=O)c1ccc(S(=O)(=O)N(C)C)cc1	1	-5	0.23	2	1	-0.35
Cc1cc(F)ccc1S(=O)(=O)Nc1ccccc1C(=O)Nc1ccccc1N1CCOCC1	19	-18	.	-0.43	1.2	-5.9*
O=C(Nc1ccc(OC(F)F)c(Cl)c1)Nc1ccc2c(c1)OCO2	3	0	0.074	-7*	0.8	-0.14
COc1ccc(NC(=O)C2CCN(Cc3cnn(-c4ccccc4)c3-n3cccc3)CC2)cc1OC	1	12	.	-1.4	.	-1.5
CCOC(=O)c1c(NC(=O)CN2CCOCC2)sc2c1CCCC2	.	.	0.61	1.5	1.5	-2.8
COc1ccccc1NC(=O)CSc1nc(O)cc(=O)n1-c1ccccc1OC	35*	-3	0.088	-0.041	1.3	-0.13
COC(=O)c1ccccc1NC(=O)/C=C/c1cc(OC)c(OC)c(OC)c1	8	1	.	0.15	1.2	-1.3
O=c1cc(-c2ccc(O)c(-c3c(O)cc(O)c4c(=O)cc(-c5ccc(O)cc5)oc34)c2)oc2cc(O)cc(O)c12	.	.	.	1.4	.	0.83
CCC1CCC/C1=N\NC(=O)c1cc(C)[nH]n1 (stereo not drawn)	6	-1	.	-0.051	2.3*	-0.055
O=C(O)CCC(=O)N1CCN(c2cccc(Cl)c2)CC1	4	-2	-1.2	-1.5	1.2	0.29
O=C(/C=C/c1ccccc1)NC(NC(=S)Nc1cc(Cl)ccc1Cl)C(Cl)(Cl)Cl (stereo not drawn)	-1	-9	.	-0.44	0.9	-1.7
Oc1oc(-c2ccccc2)nc1C=Nc1cccc2ccccc12	40*	12	.	-0.25	1.1	-1.9
COCc1cc(=O)[nH]c(/N=C(\N)Nc2ccccc2C)n1	-3	2	.	-0.66	1.8	-0.046
COC(=O)c1cn(NC(=O)C2COc3ccccc3O2)c(=O)c2ccccc12 (stereo not drawn)	12	6	.	0.4	1.3	-0.19
